Several values for one entry are separate records, joined by “and”; a condition that tells them apart may be missing. Identical values can stand only once. Records with an inconclusive call do not appear. Some structures have more than one record in an assay (separate samples or runs), and their calls can disagree. Activity calls are given as the source filed them. How the source made its calls: active means hit-call score of the fitted dose curve at least 0.9, where 1 is the maximum; inconclusive means response in the unintended direction; inactive means score below 0.9.
biological target: Cytochrome P450 2C19 (Homo sapiens) (UniProt P33261); assay: NVS_ADME_hCYP2C19: NovaScreen (NVS) CYP450-related Enzyme Activity (ADME) Assay for human CYP2C19 (AID 2283113);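 on AC50: potency for inhibition seen as loss of fluorescent signal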
Experimental: NVS_ADME_hCYP2C19 is a biochemical, single-readout assay that uses extracted gene-proteins from insect cells in a cell-free assay. Measurements were taken 1 hour after chemical dosing in a 96-well plate.NVS_ADME_hCYP2C19 is one of one assay component(s) measured or calculated from the NVS_ADME_hCYP2C19 assay. It is designed to make measurements of enzyme activity, a form of enzyme reporter, as detected with fluorescence intensity signals by Fluorescence technology.Data from the assay component NVS_ADME_hCYP2C19 was analyzed into 1 assay endpoint. This assay endpoint, NVS_ADME_hCYP2C19, was analyzed in the positive analysis fitting direction relative to Acetonitrile as the negative control and baseline of activity. Using a type of enzyme reporter, loss-of-signal activity can be used to understand changes in the enzymatic activity as they relate to the gene CYP2C19. Furthermore, this assay endpoint can be referred to as a primary readout, because this assay has produced multiple assay endpoints where this one serves a enzymatic activity function. To generalize the intended target to other relatable targets, this assay endpoint is annotated to the cyp intended target family, where the subfamily is xenobiotic metabolism.
Binding assays used specific radioligands (tritiated, iodinated) with non-radioactive competitive displacement ligands in agonist or antagonist protocols (as indicated) and various reference compounds and inhibitors to titrate specific binding to receptors and transporters. Most enzyme assays (CYPs, kinases, phosphatases, proteases, HDACs) used recombinant protein and specific substrates (fluorescence mostly, some colorimetric and radioactive) and inhibitors, followed by a biochemical separation of substrate and product. All assays for the biochemical HTS were initially run in duplicate at a single concentration (10 uM for CYP450 assays and 25 uM for all others). […] Each assay was run with positive and negative controls, and concurrent controls on every plate. The follow-up (secondary) screen tested active chemical-pairs in concentration series, as well as a few additional assays not tested in the primary screen, some selected negative inactives, and several cases re-run in the concentration series for confirmatory purposes.

Row | SMILES | AC50 | outcome
1 | CC(=O)[C@H]1CC[C@H]2[C@@H]3CCC4=CC(=O)CC[C@]4(C)[C@H]3CC[C@]12C | 2.46 µM (active) and 4.48 µM (active) and 6.21 µM (active) | –
2 | COc1nc(C)nc(NC(=O)NS(=O)(=O)c2ccccc2OCCCl)n1 | 0.0177 µM (active) | –
3 | CCCCOCCOCCOCc1cc2c(cc1CCC)OCO2 | 1.73 µM (active) | –
4 | CCCOC(=O)c1ccc(C(=O)OCCC)nc1 | 6.74 µM (active) | –
5 | C#CCOC(=O)[C@@H](C)Oc1ccc(Oc2ncc(Cl)cc2F)cc1 | 1.5 µM (active) | –
6 | CCOC(=O)[C@H](C)Oc1ccc(Oc2nc3ccc(Cl)cc3o2)cc1 | – | inactive
7 | CC1(C)C(C=C(Cl)Cl)C1C(=O)OCc1cccc(Oc2ccccc2)c1 (stereo unspecified) | – | inactive
8 | CCCCC(CC)COC(=O)c1ccccc1C(=O)O (stereo unspecified) | 7.13 µM (active) | –
9 | O=C(c1ccc(O)cc1O)c1ccc(O)cc1O | 6.3 µM (active) | –
10 | CC(C)(C)[C@@H](O)[C@@H](Cc1ccc(Cl)cc1)n1cncn1 | 0.172 µM (active) | –
11 | CCCCCOC(=O)COc1cc(N2C(=O)C3=C(CCCC3)C2=O)c(F)cc1Cl | 4.42 µM (active) | –
12 | S=C([S-])NCCNC(=S)[S-].[Mn+2] | 5.86 µM (active) | –
13 | CCOC(=O)NCCOc1ccc(Oc2ccccc2)cc1 | 0.816 µM (active) | –
14 | CC(C)CCCCCCc1ccc(O)cc1 | 2.75 µM (active) | –
15 | Cc1nn(C)c(Oc2ccccc2)c1C=NOCc1ccc(C(=O)OC(C)(C)C)cc1 | 3.32 µM (active) | –
16 | CCOC(=O)C(C)Oc1ccc(Oc2nc3ccc(Cl)cc3o2)cc1 (stereo unspecified) | 10 µM (active) | –
17 | CCCCCCC(C)OC(=O)COc1nc(F)c(Cl)c(N)c1Cl (stereo unspecified) | 4.62 µM (active) | –
18 | N#CSCSc1nc2ccccc2s1 | 4.76 µM (active) | –
19 | CSC(=O)c1cccc2nnsc12 | 3.95 µM (active) | –
20 | CCCCC(CC)CN1C(=O)C2C3C=CC(C3)C2C1=O (stereo unspecified) | 8.18 µM (active) | –
21 | CCCN(CCC)C(=O)SCC | 8.68 µM (active) | inactive
22 | C=CCOC(Cn1ccnc1)c1ccc(Cl)cc1Cl (stereo unspecified) | 0.062 µM (active) | –
23 | CCCCOC(=O)[C@@H](C)Oc1ccc(Oc2ccc(C(F)(F)F)cn2)cc1 | – | inactive
24 | CCN(Cc1c(F)cccc1Cl)c1c([N+](=O)[O-])cc(C(F)(F)F)cc1[N+](=O)[O-] | 10 µM (active) | –
25 | Oc1ccc(C(c2ccc(O)cc2)C(Cl)(Cl)Cl)cc1 | 1.03 µM (active) | –
26 | C#C[C@]1(O)CC[C@H]2[C@@H]3CCC4=CC(=O)CC[C@@H]4[C@H]3CC[C@@]21CC | 1.24 µM (active) | –
27 | S=C(S)NCCNC(=S)S.[Mn+2].[S-]C([S-])=NCCN=C([S-])[S-].[Zn+2] | – | inactive
28 | CCCCOC(=O)C(C)Oc1ccc(Oc2ccc(C(F)(F)F)cn2)cc1 (stereo unspecified) | – | inactive
29 | COC(=O)c1ccccc1C(=O)O | 5.84 µM (active) | –
30 | CC(=O)S[C@@H]1CC2=CC(=O)CC[C@]2(C)[C@H]2CC[C@@]3(C)[C@@H](CC[C@@]34CCC(=O)O4)[C@H]12 | 6.12 µM (active) | –

— PubChem BioAssay (EPA / NIEHS)
